Experimental data as given in PubChem BioAssay (EPA / NIEHS).
Activity calls are given as the source filed them. How the source made its calls: active means hit-call score of the fitted dose curve at least 0.9, where 1 is the maximum; inactive means score below 0.9.

Experiments:
Conditions in all cases: mRNA level, 48 h; actives raise or lower the signal
CYP2C9 (gene 1559) = test: LTEA_HepaRG_CYP2C9: Life Technologies and Expression Analysis (LTEA) Assay for CYP2C9 using HepaRG (AID 2283484)
Summary of the method: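 CYP2C9 transcript level, quantified by TaqMan qRT-PCR against three housekeeping genes, was fitted bidirectionally relative to 0.5% DMSO. HepaRG cultures were treated 48 h, in duplicate, at eight half-log concentrations topping at 100 uM.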

CYP2E1 (gene 1571) = test: LTEA_HepaRG_CYP2E1: Life Technologies and Expression Analysis (LTEA) Assay for CYP2E1 using HepaRG (AID 2283485)
Summary of the method: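 Readout is qRT-PCR of CYP2E1 mRNA, normalized to three housekeeping genes and fitted bidirectionally against 0.5% DMSO. HepaRG cells were dosed 48 h at eight concentrations, highest 100 uM with half-log dilutions.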

CYP4A11 (gene 1579) = test: LTEA_HepaRG_CYP4A11: Life Technologies and Expression Analysis (LTEA) Assay for CYP4A11 using HepaRG (AID 2283486)
Summary of the method: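 Human hepatic HepaRG cultures receive duplicate 48 h exposures across a concentration-response series topping at 100 uM. Expression changes in CYP4A11 are measured by qRT-PCR relative to DMSO controls.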

[1] = read-out: Cytochrome P450 3A4 (Homo sapiens) (UniProt P08684); test: LTEA_HepaRG_CYP3A4: Life Technologies and Expression Analysis (LTEA) Assay for CYP3A4 using HepaRG (AID 2283487)
Summary of the method: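 HepaRG, 48 h exposure, 8-pt CRC from 100 uM (half-log), 0.5% DMSO, duplicates; serum-free induction medium. Readout: CYP3A4 mRNA, qRT-PCR, ACTB/GAPDH/POLR2A normalization. Bidirectional fit vs DMSO.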

[2] = read-out: DNA damage-inducible transcript 3 (DDIT3), DDIT3 (gene 1649); test: LTEA_HepaRG_DDIT3: Life Technologies and Expression Analysis (LTEA) Assay for DNA damage-inducible transcript 3 (DDIT3) using HepaRG (AID 2283488)
Summary of the method: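 Cells are human HepaRG liver cells treated for 48 h with eight half-log concentrations up to 100 uM in 0.5% DMSO. Transcript levels come from qRT-PCR normalized to three housekeeping genes, with activity fitted in both directions relative to vehicle.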

[3] = read-out: Pro-epidermal growth factor (Homo sapiens) (UniProt P01133); test: LTEA_HepaRG_EGF: Life Technologies and Expression Analysis (LTEA) Assay for Epidermal growth factor (EGF) using HepaRG (AID 2283489)
Summary of the method: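 Concentration-response mRNA assay: HepaRG cells dosed 48 h (max 100 uM, 0.5% DMSO), EGF measured by qRT-PCR and normalized to ACTB/GAPDH/POLR2A.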

[4] = read-out: Early growth response protein 1 (EGR1) transcription factor, EGR1 (gene 1958); test: LTEA_HepaRG_EGR1: Life Technologies and Expression Analysis (LTEA) Assay for Early growth response protein 1 (EGR1) transcription factor using HepaRG (AID 2283490)
Summary of the method: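 EGR1 transcript levels quantified by qRT-PCR (Fluidigm arrays) against three housekeeping genes after 48 h chemical exposure of HepaRG cells. Eight-point half-log series topping at 100 uM, 0.5% DMSO vehicle, analyzed for gain or loss.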

[5] = read-out: Ezrin (EZR), EZR (gene 7430); test: LTEA_HepaRG_EZR: Life Technologies and Expression Analysis (LTEA) Assay for Ezrin (EZR) using HepaRG (AID 2283491)
Summary of the method: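 Read-out is EZR transcript level by qRT-PCR, normalized to three housekeeping genes and fitted bidirectionally against the DMSO control. Human HepaRG cells received test chemicals for 48 h at eight half-log concentrations up to 100 uM in 0.5% DMSO.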

[6] = read-out: Cytochrome P450 3A7 (Homo sapiens) (UniProt P24462); test: LTEA_HepaRG_CYP3A7: Life Technologies and Expression Analysis (LTEA) Assay for CYP3A7 using HepaRG (AID 2283492)
Summary of the method: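 qRT-PCR of CYP3A7 in HepaRG lysates after 48 h treatment; concentration-response (8 points, max 100 uM) analysed bidirectionally relative to 0.5% DMSO controls.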

CYP3A5 (gene 1577) = test: LTEA_HepaRG_CYP3A5: Life Technologies and Expression Analysis (LTEA) Assay for CYP3A5 using HepaRG (AID 2283493)
Summary of the method: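 Human HepaRG hepatic cells receive 48 h chemical treatment at eight concentrations (half-log steps from 100 uM) in 0.5% DMSO. Expression of CYP3A5 is quantified by Fluidigm qRT-PCR and normalized to three reference genes.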

[7] = read-out: Fatty Acid-Binding Protein 1 (FABP1), FABP1 (gene 2168); test: LTEA_HepaRG_FABP1: Life Technologies and Expression Analysis (LTEA) Assay for Fatty Acid-Binding Protein 1 (FABP1) using HepaRG (AID 2283494)
Summary of the method: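 FABP1 expression by TaqMan qRT-PCR, normalised to three housekeeping genes, in HepaRG cells after 48 h chemical treatment. Eight-point half-log series topping at 100 uM in 0.5% DMSO, duplicates; gain or loss fitted relative to vehicle.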

[8] = read-out: Cytochrome P450 7A1 (Homo sapiens) (UniProt P22680); test: LTEA_HepaRG_CYP7A1: Life Technologies and Expression Analysis (LTEA) Assay for Cytochrome P450 7A1 (CYP7A1) using HepaRG (AID 2283496)
Summary of the method: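 HepaRG, 48 h exposure, 8-pt half-log series from 100 uM, 0.5% DMSO vehicle, duplicates. Readout: TaqMan qRT-PCR mRNA vs three housekeeping genes; bidirectional curve fit against DMSO baseline.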

[9] = read-out: Glutathione S-Transferase (GSTA2), GSTA2 (gene 2939); test: LTEA_HepaRG_GSTA2: Life Technologies and Expression Analysis (LTEA) Assay for Glutathione S-Transferase (GSTA2) using HepaRG (AID 2283497)
Summary of the method: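 GSTA2 transcript levels came from Fluidigm TaqMan qRT-PCR normalized to three housekeeping genes, fitted in both directions against DMSO. HepaRG cultures received chemicals for 48 h in serum-free induction medium (0.5% DMSO), 8 half-log concentrations up to 100 uM, duplicate.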

[10] = read-out: Glutamate-cysteine ligase catalytic (GCLC), GCLC (gene 2729); test: LTEA_HepaRG_GCLC: Life Technologies and Expression Analysis (LTEA) Assay for Glutamate-cysteine ligase catalytic (GCLC) using HepaRG (AID 2283498)
Summary of the method: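 Expression by TaqMan qRT-PCR, normalized to three housekeeping genes (ACTB, GAPDH, POLR2A), with up- or down-regulation fitted against DMSO. HepaRG cells dosed in duplicate for 48 h with 8 half-log concentrations up to 100 uM, vehicle 0.5% DMSO.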

[11] = read-out: growth arrest and DNA damage 45 (GADD45G), GADD45G (gene 10912); test: LTEA_HepaRG_GADD45G: Life Technologies and Expression Analysis (LTEA) Assay for growth arrest and DNA damage 45 (GADD45G) using HepaRG (AID 2283499)
Summary of the method: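 Concentration-response in HepaRG: 48 h dosing, 0.5% DMSO, highest level 100 uM. GADD45G expression by qRT-PCR, normalised to endogenous controls; bidirectional fit to DMSO.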

[12] = read-out: Glutamate-cysteine ligase regulatory (GCLM), GCLM (gene 2730); test: LTEA_HepaRG_GCLM: Life Technologies and Expression Analysis (LTEA) Assay for Glutamate-cysteine ligase regulatory (GCLM) using HepaRG (AID 2283500)
Summary of the method: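 Endpoint is GCLM transcript level by qRT-PCR, normalized to three housekeeping genes, after 48 h chemical exposure of human HepaRG cells (0.5% DMSO vehicle, top 100 uM, half-log dilutions). Fitting was bidirectional relative to DMSO.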

[13] = read-out: Glutathione S-transferase M3 (GSTM3), GSTM3 (gene 2947); test: LTEA_HepaRG_GSTM3: Life Technologies and Expression Analysis (LTEA) Assay for Glutathione S-transferase M3 (GSTM3) using HepaRG (AID 2283501)
Summary of the method: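 Expression of GSTM3 is determined by qRT-PCR in human liver HepaRG cells treated 48 h with an 8-point half-log range from 100 uM in 0.5% DMSO.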

[14] = read-out: Heat shock 70 kDa protein 1 (HSPA1A), gene 3303; test: LTEA_HepaRG_HSPA1A: Life Technologies and Expression Analysis (LTEA) Assay for Heat shock 70 kDa protein 1 (HSPA1A) using HepaRG (AID 2283502)
Summary of the method: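 Cells were plated and cultured for 48 h, then switched to serum-free induction medium. Chemicals were added at eight half-log concentrations up to 100 uM for 48 h. RNA was then isolated and HSPA1A measured by qRT-PCR with bidirectional curve fitting against DMSO.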

[15] = read-out: Hypoxia-inducible factor 1-alpha (Homo sapiens) (UniProt Q16665); test: LTEA_HepaRG_HIF1A: Life Technologies and Expression Analysis (LTEA) Assay for Hypoxia-inducible factor 1 (HIF1A) Trancription factor using HepaRG (AID 2283503)
Summary of the method: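 HIF1A transcript level read by qRT-PCR (ACTB, GAPDH, POLR2A normalization) after 48 h chemical exposure of HepaRG cultures. Eight half-log concentrations, top 100 uM, 0.5% DMSO vehicle, duplicates; bidirectional curve fit against DMSO baseline.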

[16] = read-out: 3-Hydroxy-3-Methylglutaryl-CoA Synthase 2 (HMGCS2), HMGCS2 (gene 3158); test: LTEA_HepaRG_HMGCS2: Life Technologies and Expression Analysis (LTEA) Assay for 3-Hydroxy-3-Methylglutaryl-CoA Synthase 2 (HMGCS2) using HepaRG (AID 2283504)
Summary of the method: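 This steatosis marker was read as HMGCS2 mRNA change in HepaRG cells treated 48 h with up to 100 uM chemical. Normalisation used housekeeping genes; activity in either direction was fitted relative to 0.5% DMSO vehicle.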

Measured: AC50

Sequence of Cytochrome P450 3A7 (Homo sapiens) (P24462 whole entry, looked up): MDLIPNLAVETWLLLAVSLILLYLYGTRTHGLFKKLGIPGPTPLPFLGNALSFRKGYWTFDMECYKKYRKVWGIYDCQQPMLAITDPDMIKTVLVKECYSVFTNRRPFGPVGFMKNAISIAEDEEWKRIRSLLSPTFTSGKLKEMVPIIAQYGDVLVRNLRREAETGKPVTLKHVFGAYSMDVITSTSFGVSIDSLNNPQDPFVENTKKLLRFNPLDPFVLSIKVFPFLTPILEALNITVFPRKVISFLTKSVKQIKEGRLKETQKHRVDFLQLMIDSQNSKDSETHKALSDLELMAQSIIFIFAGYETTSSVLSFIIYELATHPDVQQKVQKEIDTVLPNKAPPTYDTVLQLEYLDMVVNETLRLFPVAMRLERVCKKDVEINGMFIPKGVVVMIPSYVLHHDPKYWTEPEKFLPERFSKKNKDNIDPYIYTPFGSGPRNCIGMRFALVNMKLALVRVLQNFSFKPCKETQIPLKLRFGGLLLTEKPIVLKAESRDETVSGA
Sequence of Cytochrome P450 3A4 (Homo sapiens) (P08684 whole entry, looked up): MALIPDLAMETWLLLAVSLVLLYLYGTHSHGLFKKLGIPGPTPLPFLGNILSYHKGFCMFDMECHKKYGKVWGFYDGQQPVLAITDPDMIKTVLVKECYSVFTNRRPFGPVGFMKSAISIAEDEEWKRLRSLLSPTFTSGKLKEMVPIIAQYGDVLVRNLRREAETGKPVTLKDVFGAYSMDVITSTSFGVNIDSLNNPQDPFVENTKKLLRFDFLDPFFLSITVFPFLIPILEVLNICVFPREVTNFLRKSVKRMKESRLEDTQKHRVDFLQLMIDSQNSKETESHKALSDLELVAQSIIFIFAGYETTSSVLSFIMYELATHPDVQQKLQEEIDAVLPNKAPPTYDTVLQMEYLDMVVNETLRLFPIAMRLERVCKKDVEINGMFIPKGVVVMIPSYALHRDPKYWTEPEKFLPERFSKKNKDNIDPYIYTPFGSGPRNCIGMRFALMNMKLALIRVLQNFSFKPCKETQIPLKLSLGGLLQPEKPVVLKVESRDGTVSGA
Sequence of Hypoxia-inducible factor 1-alpha (Homo sapiens) (Q16665 whole entry, looked up): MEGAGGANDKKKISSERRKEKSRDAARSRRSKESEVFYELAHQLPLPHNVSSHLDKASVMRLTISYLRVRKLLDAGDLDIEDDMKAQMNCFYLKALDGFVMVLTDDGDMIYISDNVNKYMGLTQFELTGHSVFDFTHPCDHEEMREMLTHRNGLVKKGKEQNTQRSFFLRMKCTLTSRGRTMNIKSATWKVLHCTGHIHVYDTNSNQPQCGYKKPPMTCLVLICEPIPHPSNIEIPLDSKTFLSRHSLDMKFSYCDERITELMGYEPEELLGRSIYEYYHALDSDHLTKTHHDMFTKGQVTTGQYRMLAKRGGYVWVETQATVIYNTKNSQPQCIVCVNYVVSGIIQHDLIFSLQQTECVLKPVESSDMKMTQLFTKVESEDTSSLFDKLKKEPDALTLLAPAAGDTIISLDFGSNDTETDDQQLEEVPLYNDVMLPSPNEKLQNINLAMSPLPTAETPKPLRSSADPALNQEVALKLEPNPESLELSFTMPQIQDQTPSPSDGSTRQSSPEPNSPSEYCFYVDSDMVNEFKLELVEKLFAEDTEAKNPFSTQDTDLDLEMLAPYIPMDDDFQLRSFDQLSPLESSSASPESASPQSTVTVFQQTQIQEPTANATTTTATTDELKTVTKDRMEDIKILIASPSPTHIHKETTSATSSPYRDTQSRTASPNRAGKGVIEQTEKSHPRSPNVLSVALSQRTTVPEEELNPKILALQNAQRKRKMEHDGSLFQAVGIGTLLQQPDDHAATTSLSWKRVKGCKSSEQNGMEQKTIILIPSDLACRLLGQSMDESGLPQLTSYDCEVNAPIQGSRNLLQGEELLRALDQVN

Cc1cc(C)cc(C)c1
inactive: all assays above

CN(C)C(=S)S
not listed: [3] | [8]
inactive: all other assays above

Oc1cc(Cl)c(Cl)cc1Cl
not listed: [13]
inactive: all other assays above

CC(C)(C)c1ccccc1O
active: CYP2E1 (gene 1571) 15.1 µM | [1] 12.6 µM | [6] 4.77 µM
inactive: all other assays above

O=C(O)C1(c2ccc3c(c2)OC[C@H](Cc2ccc(-c4ccccc4)cc2)[C@H]3O)CCCC1
inactive: CYP2C9 (gene 1559) | CYP4A11 (gene 1579) | [3] | [6] | [8] | [11] | [12] | [13] | [16]
active: CYP2E1 (gene 1571) 84.5 µM | [1] 4.6 µM | [2] 50 µM | [4] 81.7 µM | [5] 63.1 µM | CYP3A5 (gene 1577) 77 µM | [7] 83.9 µM | [9] 80.1 µM | [10] 75.6 µM | [14] 78.2 µM | [15] 82.3 µM

Clc1cccc(Cl)c1Cl
inactive: all assays above

CC(C)O.CC(C)O.OCCN(CCO)CCO.OCCN(CCO)CCO.[Ti]
active: CYP2E1 (gene 1571) 50 µM
inactive: all other assays above
